The record followed here is the supplement of paper PMC10849652.

Of roughly 7,900 targets only a part is listed; those with a hit were picked by preference. About 0.6% of all pairs of compound and target were hits. A number with no mark means an inactive call.

Chain of UniProt Q92878 (Q92878 whole entry, looked up): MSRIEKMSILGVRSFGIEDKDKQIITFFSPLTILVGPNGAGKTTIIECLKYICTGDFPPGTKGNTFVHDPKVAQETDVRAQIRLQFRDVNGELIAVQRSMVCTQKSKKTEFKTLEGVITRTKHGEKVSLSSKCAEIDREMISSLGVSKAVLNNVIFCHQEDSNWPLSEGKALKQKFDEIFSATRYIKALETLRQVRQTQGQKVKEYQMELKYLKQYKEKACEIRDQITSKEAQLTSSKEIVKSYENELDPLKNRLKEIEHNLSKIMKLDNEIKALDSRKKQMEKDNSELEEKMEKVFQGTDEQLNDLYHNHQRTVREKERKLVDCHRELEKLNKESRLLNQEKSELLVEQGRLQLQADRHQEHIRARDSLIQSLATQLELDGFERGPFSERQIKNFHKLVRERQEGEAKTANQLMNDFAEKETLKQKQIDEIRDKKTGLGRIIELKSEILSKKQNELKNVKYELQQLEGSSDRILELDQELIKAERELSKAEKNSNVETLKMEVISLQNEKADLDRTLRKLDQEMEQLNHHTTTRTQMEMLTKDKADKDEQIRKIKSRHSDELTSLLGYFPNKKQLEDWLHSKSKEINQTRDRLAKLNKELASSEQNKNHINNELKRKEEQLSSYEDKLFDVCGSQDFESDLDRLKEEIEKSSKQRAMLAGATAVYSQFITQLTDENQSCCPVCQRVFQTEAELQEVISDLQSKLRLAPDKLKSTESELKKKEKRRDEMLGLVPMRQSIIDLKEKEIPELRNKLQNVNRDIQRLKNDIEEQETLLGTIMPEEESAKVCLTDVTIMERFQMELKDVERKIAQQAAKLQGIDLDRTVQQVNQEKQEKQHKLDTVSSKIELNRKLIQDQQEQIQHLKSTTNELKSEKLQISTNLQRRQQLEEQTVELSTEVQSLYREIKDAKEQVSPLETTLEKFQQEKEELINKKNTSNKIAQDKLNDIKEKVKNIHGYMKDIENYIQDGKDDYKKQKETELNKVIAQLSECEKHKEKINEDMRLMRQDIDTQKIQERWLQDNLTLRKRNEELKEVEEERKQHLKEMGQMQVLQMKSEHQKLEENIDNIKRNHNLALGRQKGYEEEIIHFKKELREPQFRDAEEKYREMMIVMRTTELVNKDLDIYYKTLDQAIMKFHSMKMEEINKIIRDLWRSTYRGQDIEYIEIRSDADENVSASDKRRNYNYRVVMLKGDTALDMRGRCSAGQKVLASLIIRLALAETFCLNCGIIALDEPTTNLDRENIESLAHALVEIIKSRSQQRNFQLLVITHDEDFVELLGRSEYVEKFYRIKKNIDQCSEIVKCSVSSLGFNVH
Chain of UniProt Q5JTH9 (Q5JTH9 whole entry, looked up): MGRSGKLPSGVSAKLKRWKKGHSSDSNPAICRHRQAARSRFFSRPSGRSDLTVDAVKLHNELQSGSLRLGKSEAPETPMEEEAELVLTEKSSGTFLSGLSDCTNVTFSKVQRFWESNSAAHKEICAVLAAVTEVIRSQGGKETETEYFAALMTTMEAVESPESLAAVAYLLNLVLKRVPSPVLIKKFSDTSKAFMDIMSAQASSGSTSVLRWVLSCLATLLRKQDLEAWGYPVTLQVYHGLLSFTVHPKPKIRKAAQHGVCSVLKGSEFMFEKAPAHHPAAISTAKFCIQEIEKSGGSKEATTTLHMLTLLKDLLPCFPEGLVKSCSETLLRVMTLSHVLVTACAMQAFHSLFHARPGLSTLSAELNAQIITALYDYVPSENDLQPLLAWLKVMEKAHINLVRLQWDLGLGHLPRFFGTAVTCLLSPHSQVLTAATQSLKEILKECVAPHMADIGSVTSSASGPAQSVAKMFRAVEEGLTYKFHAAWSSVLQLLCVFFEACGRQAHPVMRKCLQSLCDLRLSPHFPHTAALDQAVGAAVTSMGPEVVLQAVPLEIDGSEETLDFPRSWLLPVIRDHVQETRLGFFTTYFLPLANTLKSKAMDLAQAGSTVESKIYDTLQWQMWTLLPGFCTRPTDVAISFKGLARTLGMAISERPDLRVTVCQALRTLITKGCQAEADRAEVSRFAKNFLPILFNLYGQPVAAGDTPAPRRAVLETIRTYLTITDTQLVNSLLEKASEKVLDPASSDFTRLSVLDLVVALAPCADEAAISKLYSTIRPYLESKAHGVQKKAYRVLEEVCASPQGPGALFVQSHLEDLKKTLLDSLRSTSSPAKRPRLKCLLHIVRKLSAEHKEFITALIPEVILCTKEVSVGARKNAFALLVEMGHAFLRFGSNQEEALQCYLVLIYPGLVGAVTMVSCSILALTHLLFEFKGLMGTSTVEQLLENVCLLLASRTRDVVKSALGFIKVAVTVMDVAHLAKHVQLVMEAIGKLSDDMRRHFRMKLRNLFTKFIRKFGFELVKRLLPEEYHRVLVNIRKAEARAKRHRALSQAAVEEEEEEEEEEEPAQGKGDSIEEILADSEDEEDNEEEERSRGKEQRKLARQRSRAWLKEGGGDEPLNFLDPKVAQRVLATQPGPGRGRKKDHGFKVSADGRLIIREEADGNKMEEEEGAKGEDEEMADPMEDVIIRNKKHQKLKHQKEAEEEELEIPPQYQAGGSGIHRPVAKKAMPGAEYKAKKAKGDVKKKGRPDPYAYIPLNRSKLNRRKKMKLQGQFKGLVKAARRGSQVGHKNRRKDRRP
Chain of UniProt Q96T51 (Q96T51 whole entry, looked up): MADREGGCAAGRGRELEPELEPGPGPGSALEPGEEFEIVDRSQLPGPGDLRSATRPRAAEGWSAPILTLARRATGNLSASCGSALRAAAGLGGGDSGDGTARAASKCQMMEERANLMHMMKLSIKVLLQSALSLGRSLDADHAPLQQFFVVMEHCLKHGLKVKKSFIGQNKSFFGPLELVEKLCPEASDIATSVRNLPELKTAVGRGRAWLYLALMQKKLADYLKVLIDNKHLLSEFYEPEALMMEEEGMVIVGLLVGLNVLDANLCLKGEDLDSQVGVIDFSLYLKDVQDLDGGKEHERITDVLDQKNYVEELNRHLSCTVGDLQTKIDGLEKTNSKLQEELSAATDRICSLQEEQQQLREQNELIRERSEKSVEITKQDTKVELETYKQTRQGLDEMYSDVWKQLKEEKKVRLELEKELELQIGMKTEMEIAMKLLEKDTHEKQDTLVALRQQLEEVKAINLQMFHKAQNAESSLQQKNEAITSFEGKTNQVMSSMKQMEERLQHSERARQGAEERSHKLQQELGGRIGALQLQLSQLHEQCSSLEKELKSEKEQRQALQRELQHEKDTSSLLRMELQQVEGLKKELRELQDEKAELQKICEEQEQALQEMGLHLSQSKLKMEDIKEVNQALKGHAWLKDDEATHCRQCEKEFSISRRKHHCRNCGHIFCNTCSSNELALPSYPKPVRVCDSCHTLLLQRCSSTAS
Chain of UniProt O75116 (O75116 whole entry, looked up): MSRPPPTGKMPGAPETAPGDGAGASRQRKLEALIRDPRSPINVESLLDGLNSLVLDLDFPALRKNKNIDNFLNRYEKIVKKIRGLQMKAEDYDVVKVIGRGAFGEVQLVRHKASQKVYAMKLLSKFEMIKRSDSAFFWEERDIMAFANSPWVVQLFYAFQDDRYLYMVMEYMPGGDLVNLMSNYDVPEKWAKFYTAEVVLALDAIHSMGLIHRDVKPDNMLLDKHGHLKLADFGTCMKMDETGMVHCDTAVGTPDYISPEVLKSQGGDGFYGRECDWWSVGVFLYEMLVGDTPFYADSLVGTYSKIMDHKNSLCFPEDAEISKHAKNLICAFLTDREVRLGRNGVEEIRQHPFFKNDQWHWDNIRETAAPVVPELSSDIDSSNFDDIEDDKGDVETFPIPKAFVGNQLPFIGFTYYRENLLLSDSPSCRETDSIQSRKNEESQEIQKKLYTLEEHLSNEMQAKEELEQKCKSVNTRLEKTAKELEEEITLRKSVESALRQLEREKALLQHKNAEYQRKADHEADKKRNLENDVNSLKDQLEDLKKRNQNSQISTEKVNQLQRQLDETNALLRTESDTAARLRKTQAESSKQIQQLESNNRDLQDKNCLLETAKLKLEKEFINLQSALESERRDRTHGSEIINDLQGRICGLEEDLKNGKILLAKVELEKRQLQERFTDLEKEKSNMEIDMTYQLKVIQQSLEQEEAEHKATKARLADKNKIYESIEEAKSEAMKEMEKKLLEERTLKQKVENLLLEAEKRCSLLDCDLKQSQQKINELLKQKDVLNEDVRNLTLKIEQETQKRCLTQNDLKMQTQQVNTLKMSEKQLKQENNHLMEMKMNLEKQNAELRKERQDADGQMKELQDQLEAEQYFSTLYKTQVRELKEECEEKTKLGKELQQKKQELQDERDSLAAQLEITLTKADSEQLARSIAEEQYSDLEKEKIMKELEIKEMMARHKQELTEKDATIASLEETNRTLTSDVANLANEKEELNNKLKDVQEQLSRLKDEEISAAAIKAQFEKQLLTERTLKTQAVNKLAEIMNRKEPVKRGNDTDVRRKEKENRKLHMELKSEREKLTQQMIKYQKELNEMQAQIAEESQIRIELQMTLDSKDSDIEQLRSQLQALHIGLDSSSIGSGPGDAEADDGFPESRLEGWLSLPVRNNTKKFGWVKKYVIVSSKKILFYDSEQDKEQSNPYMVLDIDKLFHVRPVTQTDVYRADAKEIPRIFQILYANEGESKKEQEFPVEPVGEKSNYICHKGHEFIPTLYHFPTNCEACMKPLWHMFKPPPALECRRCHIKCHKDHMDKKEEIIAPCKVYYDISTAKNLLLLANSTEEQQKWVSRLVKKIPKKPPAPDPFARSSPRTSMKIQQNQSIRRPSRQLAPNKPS
Chain of UniProt Q8N5L8 (Q8N5L8 whole entry, looked up): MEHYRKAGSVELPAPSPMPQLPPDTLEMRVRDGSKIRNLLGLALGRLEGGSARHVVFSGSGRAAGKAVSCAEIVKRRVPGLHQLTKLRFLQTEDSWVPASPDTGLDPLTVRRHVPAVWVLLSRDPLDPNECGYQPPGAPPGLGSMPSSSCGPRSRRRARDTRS
Chain of UniProt Q9BUV8 (Q9BUV8 whole entry, looked up): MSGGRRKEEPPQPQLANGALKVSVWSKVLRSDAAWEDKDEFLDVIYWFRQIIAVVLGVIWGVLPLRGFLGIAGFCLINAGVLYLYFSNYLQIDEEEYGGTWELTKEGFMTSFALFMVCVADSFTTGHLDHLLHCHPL

Compound in one experiment: Cc1sc2c(c1C)C(c1ccc(Cl)cc1)=N[C@@H](CC(=O)OC(C)(C)C)c1nnc(C)n1-2
The experiment is described as follows: log2 fold change, soluble protein after heating vs DMSO (PISA); higher = thermal stabilisation; K562 cells, 10 uM, 30 min; active = over 0.2 and 3.5 SD of the protein, either way, in both replicates (recomputed). The method, boiled down: (§1)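 K562 cells at 2×10^6 cells/mL were exposed to 10 μM compound for 30 min, then aliquots were heated for 3 min across 48°C-58°C, pooled, and extracted in PBS containing 0.5% NP-40 at 4°C. The supernatant after 21,000xg for 90 min was taken as soluble protein and measured by TMTpro 16plex LC-MS/MS with channel sums equalised. Thermal stability is reported relative to control samples, with values from duplicates. Fold changes are given on a log2 scale.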
As to RHOXF2 (UniProt Q9BQY4), the log2 fold change is 0.012.
Turning to RSPRY1 (UniProt Q96DX4), the log2 fold change was -0.026.
As to RNF14 (UniProt Q9UBS8), the log2 fold change was -0.013.
The same measure, in the same setting: the result for SCAMP2 (UniProt H3BUB6) reads 0.15; that for RPS3A (UniProt P61247), 0.099.
Regarding RBM17 (UniProt Q96I25), the log2 fold change was 0.003.
As for RAD50 isoform 2 (UniProt Q92878), the log2 fold change is 0.
With SLBP (UniProt Q14493), the log2 fold change was 0.059.
On to RNPEP (UniProt Q9H4A4), for which the log2 fold change was -0.015.
Still for that read-out and setting: the result for SAMSN1 isoform 3 (UniProt Q9NSI8) reads -0.01; that for RBM26 isoform 2 (UniProt Q5T8P6), -0.011.
Regarding SENP6 (UniProt Q9GZR1), the log2 fold change is 0.022.
The same measure, in the same setting: the figure for RUFY1 (UniProt Q96T51) is 0.002.
With RAVER1 (UniProt E9PAU2), the log2 fold change was -0.19.
As to SGPL1 (UniProt O95470), the log2 fold change is 0.049.
Regarding RSL1D1 (UniProt O76021), the log2 fold change was 0.178.
On to RAB5IF isoform 5 (UniProt Q9BUV8), for which the log2 fold change was -0.08.
Regarding RECQL (UniProt P46063), the log2 fold change is -0.029.
With SIRT2 (UniProt Q8IXJ6), the log2 fold change was 0.093.
Consider RAD51 (UniProt Q06609), for which the log2 fold change is 0.
For the target SDHAF2 (UniProt Q9NX18), the log2 fold change was -0.097.
For the target RRP9 (UniProt O43818), the log2 fold change is 0.015.
For RALA (UniProt P11233), the log2 fold change is -0.016.
In the case of RPP25L (UniProt Q8N5L8), the log2 fold change is 0.143.
On to SCYL3 isoform 2 (UniProt Q8IZE3), for which the log2 fold change is 0.041.
The same measure, in the same setting: the result for RRP12 (UniProt Q5JTH9) reads 0.001; that for RETREG3 (UniProt Q86VR2), -0.046; that for RNF220 (UniProt Q5VTB9), -0.045.
With RB1CC1 (UniProt Q8TDY2), the log2 fold change was 0.029.
As to ROCK2 (UniProt O75116), the log2 fold change was 0.024.
Regarding RTF2 (UniProt Q9BY42), the log2 fold change was -0.038.
Take RAB33B (UniProt Q9H082): the log2 fold change is -0.016.
For SASH1 (UniProt O94885), the log2 fold change was -0.045.
Turning to RELA (UniProt Q04206), the log2 fold change is 0.031.
As to RPTOR (UniProt Q8N122), the log2 fold change was -0.02.
Regarding RPS5 (UniProt P46782), the log2 fold change is 0.082.
Still for that read-out and setting: the result for RPS6KA2 isoform 2 (UniProt Q15349) reads -0.015.

Compound in a further experiment: c1ccc([C@@H]2C[C@H]2NC2CCNCC2)cc1
Described as above. In a few lines:
as §1
Consider RHOXF2 (UniProt Q9BQY4), for which the log2 fold change was 0.057.
Still for that read-out and setting: the result for RSPRY1 (UniProt Q96DX4) reads 0.029; that for RNF14 (UniProt Q9UBS8), 0.03; that for SCAMP2 (UniProt H3BUB6), 0.135.
Same read-out and setting: the figure for RPS3A (UniProt P61247) is 0; for RBM17 (UniProt Q96I25) it is -0.013; for RAD50 isoform 2 (UniProt Q92878) it is 0.014.
With SLBP (UniProt Q14493), the log2 fold change was 0.034.
Take RNPEP (UniProt Q9H4A4): the log2 fold change was -0.021.
Turning to SAMSN1 isoform 3 (UniProt Q9NSI8), the log2 fold change is -0.01.
The same measure, in the same setting: the result for RBM26 isoform 2 (UniProt Q5T8P6) reads 0.012.
For SENP6 (UniProt Q9GZR1), the log2 fold change is 0.056.
Turning to RUFY1 (UniProt Q96T51), the log2 fold change is -0.028.
With RAVER1 (UniProt E9PAU2), the log2 fold change was 0.053.
Still for that read-out and setting: the result for SGPL1 (UniProt O95470) reads -0.004; that for RSL1D1 (UniProt O76021), 0.031.
The same measure, in the same setting: the result for RAB5IF isoform 5 (UniProt Q9BUV8) reads 0.028; that for RECQL (UniProt P46063), -0.02; that for SIRT2 (UniProt Q8IXJ6), -0.016.
For the target RAD51 (UniProt Q06609), the log2 fold change is -0.053.
With SDHAF2 (UniProt Q9NX18), the log2 fold change is -0.096.
Still for that read-out and setting: the figure for RRP9 (UniProt O43818) is 0.1; for RALA (UniProt P11233) it is 0.069.
Consider RPP25L (UniProt Q8N5L8), for which the log2 fold change was 0.033.
Consider SCYL3 isoform 2 (UniProt Q8IZE3), for which the log2 fold change is -0.113.
RRP12 (UniProt Q5JTH9): the log2 fold change is 0.
As for RETREG3 (UniProt Q86VR2), the log2 fold change is -0.037.
Take RNF220 (UniProt Q5VTB9): the log2 fold change was 0.038.
On to RB1CC1 (UniProt Q8TDY2), for which the log2 fold change is -0.063.
Consider ROCK2 (UniProt O75116), for which the log2 fold change is -0.01.
Regarding RTF2 (UniProt Q9BY42), the log2 fold change was 0.045.
With RAB33B (UniProt Q9H082), the log2 fold change is 0.069.
In the case of SASH1 (UniProt O94885), the log2 fold change is -0.161.
RELA (UniProt Q04206): the log2 fold change is 0.008.
In the case of RPTOR (UniProt Q8N122), the log2 fold change was 0.032.
Same read-out and setting: the result for RPS5 (UniProt P46782) reads 0.001; that for RPS6KA2 isoform 2 (UniProt Q15349), -0.02.
